Assay results: PubChem BioAssay AID651793 (National Center for Advancing Translational Sciences (NCATS), 2012)
Inconclusive results are not listed. Where a call stands in place of a potency, no number is given. The source made the active and inactive calls. The call rests on the fitted dose curve; in most records, active means well fitted inhibition curve with a large enough effect; inconclusive means small, poorly fitted or top-dose-only effect; inactive means flat fitted curve, though single readings scatter.

Experiment: InCell qHTS Assay for Inhibitors of the mTORC1 Signaling Pathway in WT MEF Cells: Hit Validation
Description: The mammalian target of rapamycin (mTOR) is an intracellular serine/threonine kinase Aberrant regulation of mTOR signaling plays a causative role in a number of human diseases, including cancer, benign tumors such as lymphangioleiomyomatosis (LAM) and Tuberous Sclerosis Complex (TSC), and metabolic diseases such as diabetes and obesity. This project aims to identify inhibitors of ribosomal protein S6 (rpS6) phosphorylation. The phosphorylation of rpS6 is a key event downstream of mTOR activation. The assay uses a phospho-specific antibody of phospho-rpS6 to detect inhibitors of mTOR activation. […]
For quantitative high throughput analysis of mTORC1 signaling, we developed a cell-based assay for immuno-fluorescence based detection of rpS6 phosphorylation on the Acumen Explorer that will be used a platform for the primary small molecule screen. […] The fluorescence emission from the Alexa-488 conjugated rpS6 phospho-235/236 antibody staining is selected using a […] band pass filter. Fluorescence emission from the PI stain is selected using a 575-640 nm band pass filter. The normalized phospho-S6 staining is calculated as the ratio of the integrated Alexa 488 intensity divided by the integrated PI intensity for the single concentration rapamycin control (7.5 nM) and DMSO columns. […]

Compound | Potency
CCOc1ccc(NC(=O)c2cc3c(C)nn(-c4ccccc4)c3s2)cc1 | 17.9 µM (active)
Cn1cc(C2=C(c3cn(C4CCN(Cc5ccccn5)CC4)c4ccccc34)C(=O)NC2=O)c2ccccc21 | inactive
